# Pf Dd2 growth: qHTS Primary assay for Inhibitors of Plasmodium falciparum Dd2 growth in vitro | 4.3% of 120,000 active | P. falciparum Dd2 growth, SYBR Green, 72 h | Potency, µM (series often up to 28.9 µM), for the others: at the top dose activity, negative = inhibition, most hits filed as inhibitors; active = well fitted inhibition curve with a large enough effect;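 also: plate controls were DMSO vehicle for no effect and reference drug for full effect; nearly all actives have a fitted effect of over 65% in size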
#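 Readout: SYBR Green fluorescence, 485 nm excitation, 535 nm emission, after ~16 h lysis at 37C. Before that, Dd2-infected red cells (2.5% hematocrit) grew 72 h with compound, 29 uM top final concentration.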
# Numbers without * were called inactive; i = inactive; [ ] = dose if it differs, or a comment. The sample as a whole holds a higher share of hits than the screen did. Potency is read from the fitted curve at half-maximal effect.
SMILES,Pf Dd2 growth
Cc1ccc2[nH]c(=O)c(CCC(=O)NC(C)C)cc2c1,i
Cc1ccc(CN2C(=O)NC3(CCN(C(=O)c4ccsc4)CC3)C2=O)cc1,4%
CN(CC1(CO)CCC1)C(=O)c1cc(COc2ccccc2F)[nH]n1,-22%
O=C(Nc1ccc(Oc2ccccc2)cc1)O[C@@H]1CO[C@H]2[C@@H]1OC[C@@H]2NC(=S)Nc1cccc2ccccc12,13µM*
O=C(NCCc1ccc(Cl)cc1)c1cc(-c2cnccc2Cl)c2cccn2n1,-4%
CCN(CC)Cc1cnc2c(C(=O)N3CCC(N4CCCC4)CC3)cnn2c1,0%
COc1ncccc1-c1cc2c(nc1-c1ccccc1)nc(C(=O)NCCN(C)C)n2C,i
COc1ccc(-c2nnc(C[C@@H]3C[C@@H](C(C)C)[C@H](CN4CCN(CCO)CC4)C=C3C)o2)cc1,-33%
O=C(Nc1cccc2ccccc12)O[C@@H]1CO[C@H]2[C@@H]1OC[C@@H]2n1nnnc1SC1CCCC1,i
COc1ccc([C@H]2C[C@@H](O)[C@@H](O)[C@@H]2NS(=O)(=O)c2ccccc2)cc1,-5%[44.1 µM]
CCc1ccc(CNC(=O)c2cc3c(s2)-c2ccccc2OC3)cc1,11%
CC(C)(C)C1CCc2c(sc(NC(=O)c3cccc(Cl)c3)c2C(N)=O)C1 (configuration not stated),11%
Cc1ccc(S(=O)(=O)c2cn(Cc3ccc(F)cc3)c3cc(N4CCCC4)c(F)cc3c2=O)cc1,-13%
Oc1ccccc1CN1CCNc2cc(Nc3ccccc3)ncc2C1,5µM*
Cc1ccc(Nc2nnc(-c3ccc(C)c(S(=O)(=O)N4CCN(C)CC4)c3)c3ccccc23)c(C)c1,7.9µM*
COc1ccccc1CNC(=O)[C@H]1CCC[C@H]1NC(=O)c1ccncc1,14%
Cc1nc2ccc(CC(=O)N[C@H](c3ccccn3)C3CC(O)C3)cc2[nH]1 (some centres not stated),-2%
O=C(NCCCc1ccccc1)C1(CCO)CCN(c2ncccn2)C1 (configuration not stated),i
CCOc1cc(C(=O)Nc2ccc(-c3cn4cccnc4n3)cc2)cc(OCC)c1OCC,-17%
O=C1NCCCc2[nH]c(-c3ccccc3-n3cccn3)nc21,14%
O=C1NCCOCCN(S(=O)(=O)c2cccc3nsnc23)[C@@H]2CCCC[C@H]12,-23%
CCc1nncn1C1CCN(S(=O)(=O)c2ccccc2)CC1,i
COc1ccc(N2CCN(C(=O)c3cn(C)c4ccc(S(=O)(=O)N(C)C5CCCCC5)cc4c3=O)CC2)cc1,11µM*
COCCOC1CCN(C(=O)NCCc2ccccc2)CC1,14%
O=c1[nH]c(C2CCCN([S+](=O)([O-])c3cccc(C(F)(F)F)c3)C2)nn1-c1ccccc1 (configuration not stated),-1%
SMILES,Pf Dd2 growth
CCOc1ccc(S(=O)(=O)c2c(C(=O)c3ccc(C)c(C)c3)cnc3ccccc23)cc1,7.9µM*
O=C(Cn1nc2n(c1=O)CCCCC2)N1CCN(c2ccc(F)cc2)CC1,32%
CC(C)NC(=O)C(C)[C@@H]1CC[C@@]2(C)CC[C@H](NC(=O)C3CC3)[C@@H](C)[C@@H]2[C@H]1O (some centres not stated),14%[44.1 µM]
COc1ccc(CNC(=O)C2CCc3nc(N4CCN(C(C)=O)CC4)sc3C2)cc1 (configuration not stated),i
CC[C@H]1CN(S(C)(=O)=O)CC[C@H]1CC(=O)NCCSC,9%[44.1 µM]
CCCN1C(=O)c2[nH]nc(-c3ccc(F)cc3)c2C1c1ccc(O)c(OCC)c1 (configuration not stated),i
Cc1cn2nc(C(=O)NCc3cccc(Cl)c3)cc2c(=O)[nH]1,8%
CC(C)c1nc2c(c(-c3ccc(Cl)cc3)n1)CCN(C(=O)c1ccc(C(F)(F)F)cc1)CC2,10µM*
O=C(c1ccoc1)N1CCCC(Cc2nc(C3CCOCC3)no2)C1 (configuration not stated),5%
Cc1cc(C)cc(NC(=O)CCCn2nc(C)c3c(C)n(-c4ccccc4)nc3c2=O)c1,25%
COc1ccc(CCNC(=O)c2ccc(-n3c(C)cc4c3CCC(C)C4)cc2)cc1OC (configuration not stated),161%[5.79 µM]
O=C(C1CCOCC1)N1CCC2(CC1)CC(N(Cc1ccc(F)cc1)C1CC1)CCO2 (configuration not stated),0%
O=C(N[C@@H]1COCC[C@H]1OCc1ccccn1)c1cnc(C2CC2)nc1,-12%
COc1ccc(NC(=O)c2nc(-c3ccc(C)cc3)n3c2CCCCC3)c(OC)c1,3%
Cc1ccc(C(=O)N2CCc3nc(C(C)C)nc(-c4ccc(O)cc4)c3C2)cc1,i
CCCCN(C)C(=O)c1csc(N2CCN(c3ccccc3)CC2)n1,11µM*
Cc1cn2nc(C(=O)Nc3ccc(C(F)(F)F)cc3)cc2c(N2CCSCC2)n1,-16%
Cc1ccc(Nc2c(-c3ccccc3O)nc3ccc(Br)cn23)cc1,-17%
CN(C)CCN(C)[C@@H]1[C@H](O)[C@H](CO)O[C@@H]1CNC1CCN(C)CC1,9%
O=C(COc1ccc(-c2nnc3n2CCCC3)cc1)N1CCN(c2ccc(F)cc2)CC1,3.2µM*
Cc1noc(C2CC3(CCN(C(=O)CCC4CCCC4)CC3)CN2C)n1 (configuration not stated),4.5µM*
Cc1cc(C)n2ncc(CN3CCn4nc(C(C)O)cc4C3)c2n1 (configuration not stated),2%
O=C(c1cccs1)N1CC(Oc2cccc(-c3nc(-c4ccccc4)no3)c2)C1,-17%[5.79 µM]
CCN(CC)S(=O)(=O)NC1CCCN(CCCc2ccccc2)C1 (configuration not stated),-2%
CC1CCCN(Cc2cn3c(-c4cccc(Br)c4)nnc3s2)C1 (configuration not stated),22%
SMILES,Pf Dd2 growth
Cc1nnc2n1C(C)CN(C(=O)CCSc1ccc3c(c1)OCCO3)C2 (configuration not stated),3%
CCN1C(=O)CCC2(C(=O)N3CCOCC3)CCCC=C12 (configuration not stated),-5%
CC(=O)N1CCc2nc(C(C)C)nc(-c3ccc(O)cc3)c2C1,-14%[44.1 µM]
CN1CCC(Cc2ccc(C(=O)NCC3CCCCC3)cc2)CC1,-12%
CN1CCN(C(CNC(=O)C(=O)Nc2ccc(F)cc2)c2cccnc2)CC1 (configuration not stated),-8%
Cc1ncccc1OC1(C(=O)NCc2n[nH]c3c2CCC3)CCNCC1,8%
Cn1nccc1C(=O)N[C@@H]1CN(Cc2ccccc2)C[C@H]1CO,13µM*
COc1ccc(-c2cc(N3CCCN(C(=O)CCCc4ccccc4)CC3)n[nH]2)cc1,2.2µM*
COc1ccc(-c2nc3nccc(-c4ccsc4)n3n2)c(OC)c1,i

# Assay outcomes deposited in PubChem BioAssay by National Center for Advancing Translational Sciences (NCATS).
